# Laboratory results: PubChem BioAssay AID488969 (Vanderbilt High Throughput Screening Facility, 2010)
# In all, about 110,000 compounds were measured (“z-score”: median about -0.1, highest 2% from about 2 on). The sample as a whole holds a higher share of the highest values than the screen did. Activity calls are given as the source filed them.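 How the source made its calls: active means z-score in the third read window above 3 or below -3; inactive means the rest.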
# Target: Metabotropic glutamate receptor 8 (Rattus norvegicus) (UniProt P70579)
# Sequence (P70579 whole entry, looked up): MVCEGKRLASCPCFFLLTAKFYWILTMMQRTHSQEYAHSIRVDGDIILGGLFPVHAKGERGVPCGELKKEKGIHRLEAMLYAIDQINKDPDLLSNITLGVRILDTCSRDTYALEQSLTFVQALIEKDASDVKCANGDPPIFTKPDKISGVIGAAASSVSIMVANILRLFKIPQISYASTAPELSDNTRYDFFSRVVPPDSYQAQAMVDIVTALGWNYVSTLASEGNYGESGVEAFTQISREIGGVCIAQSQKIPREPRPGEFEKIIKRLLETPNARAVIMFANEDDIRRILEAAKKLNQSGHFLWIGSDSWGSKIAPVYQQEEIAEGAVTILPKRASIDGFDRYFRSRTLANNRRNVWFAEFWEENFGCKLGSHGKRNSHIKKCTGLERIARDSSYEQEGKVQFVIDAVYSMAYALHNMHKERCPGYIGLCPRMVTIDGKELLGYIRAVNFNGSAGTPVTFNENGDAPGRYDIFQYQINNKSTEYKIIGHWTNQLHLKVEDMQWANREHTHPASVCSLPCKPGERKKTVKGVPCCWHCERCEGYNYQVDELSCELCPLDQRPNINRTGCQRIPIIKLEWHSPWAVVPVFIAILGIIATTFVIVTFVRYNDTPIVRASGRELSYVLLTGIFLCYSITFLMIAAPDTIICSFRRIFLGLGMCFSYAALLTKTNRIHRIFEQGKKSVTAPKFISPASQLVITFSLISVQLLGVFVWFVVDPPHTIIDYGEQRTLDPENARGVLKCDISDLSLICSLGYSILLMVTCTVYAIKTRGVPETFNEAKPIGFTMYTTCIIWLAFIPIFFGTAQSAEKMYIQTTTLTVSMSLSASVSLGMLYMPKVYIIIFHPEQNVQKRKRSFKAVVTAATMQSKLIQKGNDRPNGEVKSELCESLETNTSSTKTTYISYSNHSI
# Test: rat mGluR8 modulators via GIRK flux, primary screen, cell-based, thallium flux, HTS (AID 488969)
# Conditions: HEK293 rat mGluR8, GIRK (G protein-gated inwardly rectifying potassium channel) thallium flux, FluoZin2; at 10 µM; stronger effect = higher value; submaximal glutamate (EC20) added with thallium
row,SMILES,z-score
1,COc1ccc(OC(=O)c2cc3ccccc3o2)cc1,0.125
2,CCOc1ccc(Cl)cc1CNCCNCCO,0.172
3,O=C(NCCOCCOCCNC(=O)c1cccnc1)c1cccnc1,0.119
4,CCn1c(-c2cc3c(C(F)(F)F)nn(C)c3s2)n[nH]c1=S,7 (active)
5,CCOC(=O)c1c(C)[nH]c(C(=O)COC(=O)/C=C/c2ccc3c(c2)OCO3)c1C,0.00271
6,CCn1c(-c2cccs2)nc2ccccc21,-0.122
7,CC1CCCN(CC(O)COc2ccc(Cl)cc2)C1 (stereo not given),0.149
8,C=CCn1c(SCc2c(C)noc2C)nc2sc3c(c2c1=O)CCCC3,-0.0819
9,Cc1ccc(-c2cc(C(=O)N/N=C/C=C/c3ccco3)c3ccccc3n2)cc1C,2.64
10,CCOc1ccc(N2C(=O)CC(Sc3nc(C)cc(C)c3C#N)C2=O)cc1 (stereo not given),0.15
11,CC(C)c1nnc(NC(=O)CCC(=O)NCc2ccc3c(c2)OCO3)s1,0.746
12,COc1ccc(N2CCN(C(=O)CCCn3c(=S)[nH]c4cc5c(cc4c3=O)OCO5)CC2)cc1,-0.487
13,CCCN1C2CCCC1CC(NC(=O)Nc1ccc(C(C)C)cc1)C2 (stereo not given),0.407
14,CC12CCC(C(=O)N3CCCc4ccccc43)(OC1=O)C2(C)C (stereo not given),-0.143
15,Cc1ccc(S(=O)(=O)c2c(C)cc(C)nc2Cl)cc1,-0.0793
16,CCCCCCc1cc2cc(C(=O)NC)c(=N)oc2cc1O,11.6 (active)
17,OC(COc1ccc(OCc2ccccc2)cc1)CN1CCOCC1 (stereo not given),-0.0779
18,CC1CCc2c(sc(NC(=O)CSc3ncnc4c3cnn4-c3ccccc3Cl)c2C#N)C1 (stereo not given),-0.899
19,CC1=CC(c2ccccc2)n2nc(N3C(=O)C4CC=CCC4C3=O)nc2N1 (stereo not given),-0.783
20,Cc1ccc(-c2nc3cnccn3c2Nc2c(C)cccc2C)o1,-0.399
21,Cn1c2ccccc2c2c(C(=O)N3CCN(C(=O)c4ccco4)CC3)cn(C3CCCCC3)c(=O)c21,-0.126
22,O=C(CSc1nc2c(cnn2-c2ccc(F)cc2)c(=O)[nH]1)N1CCOCC1,0.476
23,COCCn1c(CN(Cc2ccccc2)Cc2ccccc2)nc2c1c(=O)n(C)c(=O)n2C,3.37 (active)
24,CCn1c(SCC(=O)OC)nc2sc3c(c2c1=O)CCC3,-0.399

row,SMILES,z-score
1,OC(COc1ccc(OCc2ccccc2)cc1)CN1CCCCC1 (stereo not given),2.76
2,Nc1nc(CN2CCN(Cc3ccccc3)CC2)nc(Nc2ccccc2)n1,0.26
3,O=C(NN=C1c2ccccc2-c2ccccc21)c1ccccn1,0.564
4,Cc1ccc(-n2nnnc2SCC(=O)c2ccc3c(c2)NC(=O)CO3)c(C)c1,-0.0959
5,CCOC(=O)Cn1c(=N)n(CCOc2ccc(OC)cc2)c2ccccc21,2.74
6,Cc1cnc(C(=O)OCC(=O)Nc2ccc(C)c(S(=O)(=O)N3CCCCC3)c2)cn1,-1
7,CCOc1ccc2c(c1)c(N=Nc1cccc(C(=O)O)c1)c(O)n2C,-0.0674
8,Cc1ccc2c(Cl)cc(Cl)c(OCC(=O)NC(=O)NCc3ccco3)c2n1,-0.127
9,Cc1c(CCOC(=O)CC23CC4CC(CC(C4)C2)C3)sc[n+]1CC(=O)c1ccc(Br)cc1,0.0917
10,CO/N=C/c1ccc(N2CCN(C(=O)c3cccc(C(F)(F)F)c3)CC2)c([N+](=O)[O-])c1,-0.0941
11,Cc1ccc(-n2nnnc2-c2cnn(-c3cccc(F)c3)c2C(F)(F)F)cc1,0.0555
12,COc1cccc(C(=O)Nc2ccccc2)c1,-0.0644
13,Cc1ccc(NC(=O)COC(=O)c2ccc3c(c2)OCO3)cc1S(=O)(=O)N1CCCCC1,-0.401
14,COCCn1c(=S)[nH]c2cc(C(=O)N3CCC(C(N)=O)(N4CCCCC4)CC3)ccc2c1=O,-0.286
15,Cc1ccc(C(=O)NC(=S)Nc2ccc(NC(=O)c3cccc(Cl)c3)cc2)cc1,-0.278
16,COC(=O)c1cc(NC(=O)c2c(Cl)cnn2C)cc(C(=O)OC)c1,-0.191
17,O=C(CSCCc1ccccn1)Nc1ccc(Br)cn1,-0.0969
18,CCn1c(CCNC(=O)c2ccc(Cl)cc2)n[nH]c1=S,-0.774
19,CCc1ccccc1N(CC)C(=O)CCc1nc(-c2ccc(C)cc2)no1,-0.0345
20,OCCN=c1cc(-c2ccccc2)oc2ccc(Cl)cc12,0.389
21,CCc1ccccc1NC(=O)CSc1ncn[nH]1,-0.0941
22,COC(=O)Nc1nnc(Cc2ccc(OC)cc2)s1,-0.342
23,COc1ccc(NC(=S)NNC(=O)COc2ccc(Cl)cc2Cl)cc1,2.95
24,COc1cc(OC)cc(C(=O)Nc2ccc(-c3nc4ccccc4o3)cc2)c1,-0.273

row,SMILES,z-score
1,O=C(Cc1ccccc1)Nc1nc(=O)c2ccccc2s1,5.11 (active)
2,S=C(Nc1cccc(Cl)c1Cl)Nn1cnnc1,-0.236
3,C=CCSc1nnc(NC(=O)c2cccc(S(=O)(=O)N(C)c3ccccc3)c2)s1,0.542
4,CCC(=O)Nc1nc2ccc(S(C)(=O)=O)cc2s1,0.244
5,CCN(CC)CCNC(=O)c1ccc(NC(=O)c2ccc(Cl)c(S(=O)(=O)Nc3ccccc3OC)c2)cc1,2.14
6,O=C(NNS(=O)(=O)c1ccccc1)C1CCN(S(=O)(=O)c2ccc(Cl)cc2)CC1,-0.131
7,CCc1ccc(-c2nn(-c3ccccc3)cc2C2SCC(=O)N2Cc2ccco2)cc1 (stereo not given),-0.102
8,Cc1ccc(NC(=O)CN2C(=O)C3CCCCN3C(=O)c3ccccc32)cc1 (stereo not given),0.0289
9,O=c1cc(C(F)(F)F)oc2c1ccc1ccccc12,-0.211
10,Nc1nc(Nc2ccccc2)nc(NCc2ccco2)c1[N+](=O)[O-],4.24 (active)
11,O=C1C=C(NCc2ccco2)CCC1,2
12,CCc1cc(-c2n[nH]c(=S)n2C(C)c2ccccc2)cs1 (stereo not given),2.55
13,COC(=O)c1cc(=O)n(CCc2ccc(OC)cc2)c(=Nc2ccc(F)c(Cl)c2)s1,9.49 (active)
14,CCOC(=O)c1sc(NC(=S)NC(=O)c2ccccc2)c(C(=O)OCC)c1C,0.582
15,CCOC(=O)C1CCN(C(=O)C23CC4CC(CC(C4)C2)C3)CC1,0.212
16,O=C(NC(=S)Nc1cccc(Cl)c1N1CCCC1)c1ccc(-c2cccc([N+](=O)[O-])c2)o1,4.93 (active)
17,CCOC(=O)c1[nH]c(C)c(/C(O)=C2\C(=O)C(=O)N(CCCN(C)C)C2c2cccnc2)c1C (stereo not given),-0.333
18,CCOC(=O)C1=C(C)N(C)C(=O)NC1c1ccc(C)s1 (stereo not given),-0.0391
19,Cc1nnc2n(Cc3ccccc3)c(=O)c3c4c(sc3n12)COC(C)(C)C4,0.198
20,CN(C)/C=C1\C(=O)Nc2ccccc21,-0.00898
21,CC1=C(C)CC(C(=O)Nc2cccc(Cl)c2)C(C(=O)O)C1 (stereo not given),-0.289
22,Cc1sc2ncnc(SCc3ccco3)c2c1C,3.43 (active)
